Experimental data as given in ChEMBL document CHEMBL1157539, “Thousands of chemical starting points for antimalarial lead identification” (Nature, 2010).

These molecules were tested on Plasmodium falciparum (assay: GSK_TCMDC: Inhibition of Plasmodium falciparum Dd2 in whole red blood cells, using parasite LDH activity as an index of growth. Test compounds present at 2uM).
Assay type: functional

Row | SMILES | Inhibition
1 | O=C(O)C(F)(F)F.OCC1CCN(Cc2cccc(-c3ccc(-c4nc5cc(F)ccc5[nH]4)cc3)c2)CC1 | 86%
2 | CCOc1ccc(-c2nc(NC(=O)CS(=O)(=O)c3ccccc3)sc2C)cc1 | 59%
3 | Fc1ccc(Nc2ccnc3cc(-c4cccc(CNCCN5CCOCC5)c4)ccc23)c(Cl)c1 | 99%
4 | Cc1ccc(Nc2nccc(NCC(O)c3cccc(C(F)(F)F)c3)n2)cc1 (centres undefined) | 74%

What follows are molecules tested on HepG2 (assay: GSK_TCMDC: Percent inhibition of human HepG2 cell line. Test compounds present at 10uM.).
Assay type: functional

Row | SMILES | Inhibition
5 | COc1cccc(C(=O)Nc2sc3c(c2C(N)=O)CCCC3)c1OC | 6%
6 | CCCN(Cc1nnc(-c2cccs2)o1)C(=O)CSc1nnnn1-c1ccc(C)c(C)c1 | 0%
7 | CCOC(=O)c1ccc(-c2c(C(F)(F)F)noc2-c2cc(CC)c(OC)cc2O)o1 | 0%
8 | O=C(Nc1ccc2c(c1)CCCN2S(=O)(=O)c1cccs1)c1cc([N+](=O)[O-])ccc1Cl | 29%
9 | COc1cccc2cc(C(=O)N[C@@H](CC(C)C)C(=O)N[C@H](/C=N/N3C(=O)CN(Cc4ccccc4)C3=O)CCc3ccccc3)oc12 | 14%
10 | CCOC(=O)CCCCCNC[C@H](O)c1ccccc1.Cl | 2%
11 | COc1c(C2CCN(CCCCNC(=O)C=Cc3cc4cc(Cl)ccc4o3)CC2)ccc2c1CCCC2 | 33%
12 | O=C(Nc1ccc(C(=O)N(Cc2ccc3c(c2)OCO3)C2CCCC2)cc1)c1cccs1 | 14%
13 | Cc1cccc2nc(-c3cccc(-c4ccc(CN5CCN(CCO)CC5)cc4)c3)[nH]c12.O=C(O)C(F)(F)F | 12%
14 | CN1CCN(c2ccnc3ccc(NC(=O)Nc4c(Cl)cccc4Cl)cc23)CC1 | 11%
15 | COc1cc(F)c2nccc([C@@H](O)CN3CCC(NCc4nc5cccc(F)c5[nH]4)CC3)c2c1.O=C(O)C(=O)O | 11%
16 | CN1CCN(c2ccc(Nc3nccc(-c4c(-c5cccc(NC(=O)c6c(F)cccc6F)c5)nn5ccccc45)n3)cc2)CC1 | 86%
17 | COc1cc(OC)cc(C(=O)N2CCOC(CCN3CCC(c4ccccc4)CC3)(c3ccc(Cl)c(Cl)c3)C2)c1 (centres undefined) | 13%
18 | O=C(/C=C/c1ccc(Cl)c(Cl)c1)NC1CCN(Cc2cccc(O)c2)CC1.O=C(O)C(F)(F)F | 0%
19 | O=C(O)C(F)(F)F.c1cc(CNCc2ccc3c(c2)OCO3)cc(-c2cccc(CNc3ccc4ncccc4c3)c2)c1 | 18%
20 | Cc1cc(-c2ccc(CNCc3ccc(F)cc3)cc2)ccc1S(=O)(=O)NCCN1CCCC1.O=C(O)C(F)(F)F | 95%
21 | O=C(CCN1C(=O)c2ccccc2C1=O)N1CCN(CC=Cc2ccccc2)CC1 | 10%
22 | Cc1cc(NC(=O)c2cccs2)ccc1OC1CCN(Cc2ccccc2)C1.O=C(O)C(F)(F)F (centres undefined) | 7%
23 | O=c1cc(NCCC(CNCc2ccc(Br)o2)NCc2cc(Br)cc(Br)c2)[nH]c2ccccc12 (centres undefined) | 2%
24 | O=C(Nc1ccc(C(F)(F)F)cc1)c1cccc(S(=O)(=O)NCC2CCCN(CC3CCCCC3)C2)c1.O=C(O)C(F)(F)F (centres undefined) | 27%

Row | SMILES | Inhibition
25 | COc1ccc2nccc([C@@H](O)CN3CCC(NCc4ccc5nnsc5c4)CC3)c2c1.O=C(O)C(=O)O | 16%
26 | O=C(NCC1CCC(CNCCCc2ccccc2)CC1)c1cc(Cl)cc(Cl)c1 (centres undefined) | 58%
27 | COc1ccc2cc(C(=O)Nc3ccc4c(c3)CCN(C3CCC3)CC4)ccc2c1.O=C(O)C(F)(F)F | 34%
28 | COc1cc(-c2nnc(SCC(=O)Nc3cc(C)on3)n2C)cc(OC)c1O | 2%
29 | NS(=O)(=O)c1cccc(N/C=C2\C(=O)Nc3ccc(S(=O)(=O)Cc4c(Cl)cccc4Cl)cc32)c1 | 1%
30 | CC(=O)c1c[nH]c(C(=O)Nc2ccc(-c3cn4ccccc4n3)cc2)c1 | 20%
31 | CCCCc1cc(NCC)nc(Nc2ccc(OC)cc2)n1 | 30%
32 | O=C(NCC1CC1)C1CCN(C(c2ccccc2)c2cc(F)cc(F)c2)CC1 (centres undefined) | 0%
33 | Cc1cc(N(C)C)nc(Nc2ccc(NC(=O)Nc3ccccc3)cc2)n1 | 10%
34 | CC(C)N1CCC(N(Cc2ccc(-c3ccc(C(F)(F)F)cc3)cc2)C(=O)Cn2c(SCc3cccc(F)c3F)cc(=O)c3c2CCC3)CC1.O=C(O)C(O)C(O)C(=O)O | 44%
35 | COC(=O)c1cccc(CNCc2cccc(-c3cccc(-c4nc5cc(F)ccc5[nH]4)c3)c2)c1.O=C(O)C(F)(F)F | 27%
36 | Cc1ccc(S(=O)(=O)N2CCN(C(=O)c3cc(-c4ccccc4)n[nH]3)CC2)cc1 | 0%
37 | COc1ccc(C=NN=c2cc(C)[nH]c3c(C)cccc23)c2ccccc12 | 3%
38 | COc1cccc2cc(C(=O)N[C@@H](CC(C)C)C(=O)Nc3cc(F)ccc3Br)oc12 | 7%
39 | Clc1ccc(-c2cc(-c3csc(Nc4ccncc4)n3)on2)cc1 | 1%
40 | CN(C)CCOc1ccc(NC(=O)NC(C)(C)c2nc(-c3ccc(Cl)c(O)c3)c(-c3ccncc3)[nH]2)cc1.Cl | 22%
41 | O=C(O)C(F)(F)F.OCC1CCN(Cc2cccc(-c3ccc(-c4nc5cc(F)ccc5[nH]4)cc3)c2)CC1 | 11%
42 | CCOc1ccc(-c2nc(NC(=O)CS(=O)(=O)c3ccccc3)sc2C)cc1 | 6%
43 | Fc1ccc(Nc2ccnc3cc(-c4cccc(CNCCN5CCOCC5)c4)ccc23)c(Cl)c1 | 26%
44 | Cc1ccc(Nc2nccc(NCC(O)c3cccc(C(F)(F)F)c3)n2)cc1 (centres undefined) | 19%
